# Data taken from PubChem BioAssay (NCATS).
# “And” between values parts separate entries of the source, which are not always exact repeats. Equal entries are not always repeated. Inconclusive results are not listed. Values without a mark were called inactive. The source made the active and inactive calls. The call rests on the fitted dose curve; in most records, active means well fitted inhibition curve with a large enough effect; inconclusive means small, poorly fitted or top-dose-only effect; inactive means flat fitted curve, though single readings scatter.
# Experiment: Drug repurposing screens with cells derived from glioblastoma tumor samples (AID 1345199); further: nearly all actives have a fitted effect of over 40% in size
# Conditions: GBM patient neurospheres viability, ATP luminescence, 48 h
# How it was run: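 Four patient lines of CD133+ GBM neurospheres were screened at several concentrations; hits were retested in those lines plus three slower-growing GBM lines, using 48-hour treatment and ATP-based viability.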
# [1] = at 45.9 µM (top of the series), tumour line B
# [2] = at 45.9 µM (top of the series), tumour line D
# [3] = at 46 µM (top of the series), tumour line A
# [4] = at 46.1 µM (top of the series), tumour line C
# [5] = at 20 µM (top of the series), tumour line C
# [6] = at 21.2 µM (top of the series), tumour line B
# [7] = at 21.2 µM (top of the series), tumour line D
# [8] = at 21.3 µM (top of the series), tumour line A
# On the % scale 0 is the no-effect control and ±100 the full control effect; potency means the concentration at half of the fitted maximal effect.
compound,measurement,setting,value
Cc1c(C)c2c(c(C)c1O)CC[C@@](C)(CCC[C@H](C)CCC[C@H](C)CCCC(C)C)O2,"activity, negative = cell killing",[1],-3.57% and 0.952%
same,"activity, negative = cell killing",[2],-15.8% and 5.62%
same,"activity, negative = cell killing",[3],-28.9%
same,"activity, negative = cell killing",[4],-17.8% and 12.9%
C=CCSSSCC=C,"activity, negative = cell killing",[1],-7.75%
same,"activity, negative = cell killing",[2],-21.3%
same,"activity, negative = cell killing",[3],-14.2%
same,"activity, negative = cell killing",[4],-8.17%
C/C1=C2N=C(/C=C3N=C(/C(C)=C4\[N-][C@@](C)([C@@H]5N=C1[C@](C)(CCC(=O)NCC(C)OP(=O)(O)O[C@H]1[C@@H](O)[C@@H](n6cnc7cc(C)c(C)cc76)O[C@@H]1CO)[C@H]5CC(N)=O)[C@@](C)(CC(N)=O)[C@@H]4CCC(N)=O)[C@@](C)(CC(N)=O)[C@@H]\3CCC(N)=O)C(C)(C)[C@@H]/2CCC(N)=O.CC(=O)O.[Co] (some centres undefined),"activity, negative = cell killing",[1],-15.2%
same,"activity, negative = cell killing",[2],-26.7%
same,"activity, negative = cell killing",[3],-29%
CCCCCCCCCCCCCCCCCCOP(=O)([O-])OC1CC[N+](C)(C)CC1,"activity, negative = cell killing",[5],-12.3%
same,"activity, negative = cell killing",[6],-9.9%
same,"activity, negative = cell killing",[7],-6.99%
COC(F)(F)C(Cl)Cl,"activity, negative = cell killing",[1],-7.55%
same,"activity, negative = cell killing",[2],-1.1%
same,"activity, negative = cell killing",[3],-22%
N[C@H](C(=O)O)[C@@H]1CC(Cl)=NO1,"activity, negative = cell killing",[2],-29.2%
same,"activity, negative = cell killing",[3],-38.5%
same,Potency,tumour line C,6.51 µM (active)
CCCCCCCCCCCCCCCC(=O)OCC(COC(=O)CCCCCCCCCCCCCCC)OC(=O)CCCCCCCCCCCCCCC,"activity, negative = cell killing",[1],-15.6%
same,"activity, negative = cell killing",[2],-3.31%
same,"activity, negative = cell killing",[3],-22.2%
same,"activity, negative = cell killing",[4],-9%
CC(C)=O,"activity, negative = cell killing",[1],-1.76%
same,"activity, negative = cell killing",[2],-10.6%
same,"activity, negative = cell killing",[4],-8.82%
C#CCOc1ccc2c(C)cc(=O)oc2c1,"activity, negative = cell killing",[1],-16.6%
same,"activity, negative = cell killing",[2],-17.5%
same,"activity, negative = cell killing",[4],-16.5%
CC1=C(/C=C/C(C)=C/C=C/C(C)=C/C=C/C=C(C)/C=C/C=C(C)/C=C/C2=C(C)C(=O)CCC2(C)C)C(C)(C)CCC1=O,"activity, negative = cell killing",[1],-0.298%
same,"activity, negative = cell killing",[2],9.62%
same,"activity, negative = cell killing",[4],-24.8%
CC[N+](CC)(CC)CCC(O)(c1ccccc1)C1CCCCC1 (centres undefined),"activity, negative = cell killing",[5],3.9%
same,"activity, negative = cell killing",[6],-4.74%
same,"activity, negative = cell killing",[7],0.449%
CC(C)NCC1CCc2cc(CO)c([N+](=O)[O-])cc2N1 (centres undefined),"activity, negative = cell killing",[5],-4.59%
same,"activity, negative = cell killing",[6],-15%
same,"activity, negative = cell killing",[7],-4.44%
COC(=O)[C@H]1[C@H]2C[C@@H]3c4[nH]c5ccccc5c4CCN3C[C@H]2C[C@@H](OC(=O)c2cc(OC)c(OC)c(OC)c2)[C@@H]1OC,"activity, negative = cell killing",[1],-12.2%
same,"activity, negative = cell killing",[4],-12.2%
same,Potency,tumour line A,12.6 µM (active)
CNc1cc(OC)c(C(=O)N[C@H]2CCN(Cc3ccccc3)[C@H]2C)cc1Cl,"activity, negative = cell killing",[1],-17.5%
same,Potency,tumour line A,7.08 µM (active)
same,Potency,tumour line D,20 µM (active)
CCOC(=O)C1=C(C)NC(C)=C(C(=O)OCC)C1c1ccccc1C=CC(=O)OC(C)(C)C,"activity, negative = cell killing",[4],2.25%
same,Potency,tumour line A,2.24 µM (active)
same,Potency,tumour line D,12.6 µM (active)
Nc1nc(N)c2nc(CNc3ccc(C(=O)N[C@@H](CCC(=O)O)C(=O)O)cc3)cnc2n1,"activity, negative = cell killing",[1],-5.27%
same,"activity, negative = cell killing",[2],12.1%
same,"activity, negative = cell killing",[3],-19.6%
CC(O)CO (centres undefined),"activity, negative = cell killing",[1],0.179%
same,"activity, negative = cell killing",[2],10.5%
same,"activity, negative = cell killing",[3],-19.9%
same,"activity, negative = cell killing",[4],-8.89%
O=C1CSC2(CCN(CCCN3c4ccccc4Sc4ccc(Cl)cc43)CC2)N1,"activity, negative = cell killing",[4],-24.2%
same,Potency,tumour line A,3.16 µM (active)
same,Potency,tumour line D,20 µM (active)
CCCCC(C)(O)C/C=C/[C@H]1[C@H](O)CC(=O)[C@@H]1CCCCCCC(=O)OC (some centres undefined),"activity, negative = cell killing",[1],-29.2%
same,"activity, negative = cell killing",[2],-0.625%
same,"activity, negative = cell killing",[4],7.24%
CCc1ccc2c(c1)N(CC(C)CN(C)C)c1ccccc1S2 (centres undefined),"activity, negative = cell killing",[4],11.1%
same,Potency,tumour line A,4.47 µM (active)
same,Potency,tumour line B,25.1 µM (active)
CCC(=O)OCC(=O)[C@@]1(OC(=O)CC)[C@H](C)C[C@H]2[C@H]3[C@H]([C@@H](O)C[C@@]21C)[C@@]1(C)C=CC(=O)C=C1C[C@H]3Cl,"activity, negative = cell killing",[5],-8.97%
same,"activity, negative = cell killing",[6],-7.29%
same,"activity, negative = cell killing",[7],-17.3%
CC(=O)OCC(=O)[C@@]12OC3(CCCC3)O[C@@H]1C[C@H]1[C@@H]3CCC4=CC(=O)C=C[C@]4(C)[C@@]3(F)[C@@H](O)C[C@@]12C,"activity, negative = cell killing",[1],-7.71%
same,"activity, negative = cell killing",[2],-10.7%
same,"activity, negative = cell killing",[4],3.06%
CN1CCC(CN2c3ccccc3Sc3ccccc32)C1 (centres undefined),"activity, negative = cell killing",[4],0.543%
same,Potency,tumour line A,7.08 µM (active)
same,Potency,tumour line B,35.5 µM (active)
same,Potency,tumour line D,17.8 µM (active)
Cc1cc(C(=O)NNCc2ccccc2)no1,"activity, negative = cell killing",[5],-3.86%
same,"activity, negative = cell killing",[6],-7.11%
same,"activity, negative = cell killing",[7],-19.1%
same,"activity, negative = cell killing",[8],-21.8%
CC(=O)O[C@]1(C(C)=O)CC[C@H]2[C@@H]3CCC4=CC(=O)CC[C@]4(C)[C@@]3(F)[C@@H](O)C[C@@]21C,"activity, negative = cell killing",[1],-7.13%
same,"activity, negative = cell killing",[2],-7.73%
same,"activity, negative = cell killing",[3],6.04%
same,"activity, negative = cell killing",[4],8.8%
NCc1ccccc1CC(=O)N[C@@H]1C(=O)N2C(C(=O)O)=C(CSc3nnnn3CC(=O)O)CS[C@H]12,"activity, negative = cell killing",[5],-8.3%
same,"activity, negative = cell killing",[6],-4.52%
same,"activity, negative = cell killing",[7],-30%
same,"activity, negative = cell killing",[8],-23.4%
IC(I)I,"activity, negative = cell killing",[1],-9.98%
same,"activity, negative = cell killing",[2],-13.1%
same,"activity, negative = cell killing",[3],-9.65%
same,"activity, negative = cell killing",[4],2.5%
O=C(O)c1cc(O)c2c(c1)[O][Bi][O]2,"activity, negative = cell killing",[1],-11.9%
same,"activity, negative = cell killing",[2],-5.77%
same,"activity, negative = cell killing",[3],-19.4%
same,"activity, negative = cell killing",[4],3.44%
O=C(O)c1cc(=O)c2c3nc4ccccc4oc-3cc(=O)c2[nH]1,"activity, negative = cell killing",[1],-7.08%
same,"activity, negative = cell killing",[2],-5.52%
same,"activity, negative = cell killing",[3],-20.9%
same,"activity, negative = cell killing",[4],-22.4%
CC1(C)S[C@@H]2[C@H](NC(=O)[C@@H](NC(=O)N3CCNC3=O)c3ccccc3)C(=O)N2[C@H]1C(=O)O,"activity, negative = cell killing",[5],-8.8%
same,"activity, negative = cell killing",[6],-3.93%
same,"activity, negative = cell killing",[7],-6.96%
same,"activity, negative = cell killing",[8],-17.7%
O=C(O)CN(CCN(CC(=O)O)CC(=O)O)CC(=O)O,"activity, negative = cell killing",[1],-9.39%
same,"activity, negative = cell killing",[2],-15%
same,"activity, negative = cell killing",[3],-14.7%
same,"activity, negative = cell killing",[4],-16.4%
CO[C@H]1C[C@H](O[C@H]2[C@H](C)[C@@H](O[C@@H]3O[C@H](C)C[C@H](N(C)C)[C@H]3OC(C)=O)[C@@H](C)C[C@]3(CO3)C(=O)[C@H](C)[C@@H](OC(C)=O)[C@@H](C)[C@@H](C)OC(=O)[C@@H]2C)O[C@@H](C)[C@@H]1OC(C)=O,"activity, negative = cell killing",[5],-16.4%
same,"activity, negative = cell killing",[6],-6.68%
same,"activity, negative = cell killing",[7],-16.6%
same,"activity, negative = cell killing",[8],-20.4%
Nc1ncnc2c1ncn2[C@@H]1O[C@H](COP(=O)(O)OP(=O)(O)OP(=O)(O)O)[C@@H](O)[C@H]1O,"activity, negative = cell killing",[1],15.4%
same,"activity, negative = cell killing",[2],-9.21%
same,"activity, negative = cell killing",[3],-1.48%
same,"activity, negative = cell killing",[4],38.9%
